Measurements reported in PubChem BioAssay (NCI).
This is part of a sample that, as a whole, favours compounds with a hit. Of some 83,000 tested, about 20% had one in any assay.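 Testing used 96-well plates and a 48-hour single-concentration exposure. Example: -40 means 40% of the starting cells died.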 Unmarked numbers belong to inactive results. Calls of active or inactive are those of the source. Rule for the calls: active = growth percent below 10; inactive = the rest.

Assays:
Assay in all cases: NCI-60 one-dose screen, 48 h (100 = growth as untreated, 0 = no growth, -100 = all killed)
Settings in all cases: 10 µM unless noted
[1] = system: SK-MEL-2 melanoma
[2] = system: EKVX NSCLC
[3] = system: SN12C renal
[4] = system: UO-31 renal
[5] = system: TK-10 renal
[6] = system: CAKI-1 renal
[7] = system: A498 renal
[8] = system: CCRF-CEM leukemia
[9] = system: MOLT-4 leukemia
[10] = system: SR leukemia
[11] = system: RPMI-8226 leukemia
[12] = system: OVCAR-8 ovarian
[13] = system: OVCAR-5 ovarian
[14] = system: OVCAR-4 ovarian
[15] = system: SK-OV-3 ovarian
[16] = system: IGROV1 ovarian
[17] = system: OVCAR-3 ovarian
[18] = system: HS 578T breast
[19] = system: NCI/ADR-RES ovarian
[20] = system: ACHN renal

| SMILES | growth [1] | growth [2] | growth [3] | growth [4] | growth [5] | growth [6] | growth [7] | growth [8] | growth [9] | growth [10] | growth [11] | growth [12] | growth [13] | growth [14] | growth [15] | growth [16] | growth [17] | growth [18] | growth [19] | growth [20] |
| --- | --- | --- | --- | --- | --- | --- | --- | --- | --- | --- | --- | --- | --- | --- | --- | --- | --- | --- | --- | --- |
| Cn1c(-c2ccccc2)cc(=O)n1-c1ccccc1 | 121% | 93.7% | 107% | 101% | 116% | 95.6% | 89.1% | 91.1% | 99.6% | 101% | 96.5% | 107% | 104% | 103% | 110% | 114% | 124% | 115% | 112% |  |
| CC(C)(CCc1ccccn1)C(=O)CCCc1ccccn1 | 98.7% | 105% | 94.8% | 85.9% | 97% | 98% | 96.3% | 84.8% | 101% | 90.9% |  | 105% | 103% | 111% | 108% | 108% | 110% | 111% | 106% |  |
| Oc1c(C(Nc2cccc3ccccc23)c2ccccc2)ccc2cccnc12 (configuration not stated) | 0.608% (active) | 31% | 38.9% | 20.4% | 46% | 12.7% | 36.7% | 13.2% | -11.9% (active) | 3.7% (active) | 37.6% | 25% | 49.8% | 11.4% | 49.6% | 21.5% | 22.4% | 63.5% | 4.58% (active) |  |
| COc1ccc(C(=O)OC2C(OC3C(O)COC(O[C@H]4C[C@H]5[C@@H]6CC=C7C[C@@H](O)CC[C@]7(C)[C@H]6CC[C@]5(C)[C@H]4[C@H](C)C(=O)CCC(C)C)C3OC(=O)C(C)C)OCC(O)C2O)cc1 (some centres not stated) | -37.2% (active) | 30.2% | 57.3% | -15.2% (active) | 8.54% (active) |  | -61.2% (active) | -21.8% (active) | -34.8% (active) | 5.59% (active) |  | 36.3% | 42% | 60.9% | -21.1% (active) | 37.2% | 60.5% | -2.09% (active) | 75% | 36.6% |
| C=CCOC(=O)C1=C(C)NC2=C(C(=O)CC(C)(C)C2)C1c1ccc(OC)cc1 (configuration not stated) | 95% | 101% | 106% | 85.2% | 114% |  | 85.5% | 97.4% | 89.7% | 98.8% |  | 93% | 107% | 110% | 82.1% | 105% | 107% | 90.6% | 103% | 98.6% |
| CCCCOc1nc2ccc(C)cc2cc1/C=C/C(=O)/C=C(O)/C=C/c1cc2cc(C)ccc2nc1OCCCC | 103% | 102% | 111% | 97.7% | 102% | 98.1% | 116% | 97.6% | 98.8% | 95.9% |  | 100% | 102% | 116% | 89.9% | 109% | 113% | 100% | 96.8% |  |
| Clc1ccccc1CNc1c2ccccc2nc2ccccc12 | 55.6% | 25.9% | 27.8% | 17.5% | 42.5% | 25.2% | -5.85% (active) | 10.7% | 5.14% (active) | 0.495% (active) | -26.9% (active) | 23.8% | 32.6% | 13.1% | 54.9% | 17.8% | 53.6% |  | 23.8% |  |
| CCCCc1nc(Cl)c(C2CC(c3ccc(S(N)(=O)=O)cc3)=NN2c2cc(Cl)cc(Cl)c2)[nH]1 (configuration not stated) | 47.2% | 51.3% | 48.6% | 58.3% | 84.6% | 40.5% | 81.7% | 26.2% | 12.3% | 0.947% (active) |  | 47.1% | 65.7% | 51.4% | 69.6% | 65.6% | 45% |  | 90% |  |
| CCOC(=O)C1=C(C(=O)OCC)N(c2cc(OC)c(OC)c(OC)c2)C(N)=C(C#N)C1c1cc(=O)[nH]c2ccccc12 (configuration not stated) | 115% | 89.3% | 98.5% | 76.8% | 100% | 87% | 78.1% | 113% | 100% | 93.5% | 114% | 105% | 101% | 101% | 97% | 98.2% | 110% | 97.2% | 101% |  |
| COc1cc(/C=C2\CN(C(=O)OC(C)(C)C)C/C(=C\c3ccc(O)c(OC)c3)C2=O)ccc1O | 86.2% | 92.8% | 88.9% | 81% | 105% | 74.2% | 104% | 101% | 47.4% | 79.9% | 71.8% |  | 107% | 97.6% | 105% | 110% | 98.6% | 91.3% | 102% |  |
| CCN1C(=O)C(C)C=C(C)C=C1C (configuration not stated) | 102% | 114% | 112% | 86.8% | 105% | 107% | 112% | 102% | 92.4% | 110% | 115% |  | 106% | 119% | 106% | 106% | 92.6% | 102% | 119% |  |
| Cc1ccc(NC(=O)c2cc(NCc3cc(O)ccc3O)ccc2O)cc1 | 82.8% | 98.7% | 86.1% | 58% | 102% |  |  | 26.4% | 69.7% | 20.3% | 20.2% | 81.8% | 125% | 89.1% | 98.6% | 97.9% | 71% | 86.4% | 95.8% | 100% |
| CC(NC(=O)c1ccccc1)C(=O)Nc1ccccc1 (configuration not stated) | 104% | 105% | 109% | 94.9% | 103% |  | 103% | 90.4% | 101% | 89.9% |  |  | 107% | 114% | 113% | 128% | 135% |  | 108% | 103% |
| CC(C)[C@@]12C[C@@H](OC(=O)C3CO3)[C@@](C)(O1)[C@@H]1CC[C@@H](C)[C@H]1[C@@H]2OC(=O)/C=C/c1ccccc1 (some centres not stated) | 87.9% | 82.3% | 58.6% | -3.56% (active) | 119% | 51.7% | -31.7% (active) | 88.5% | 79.9% | 74.6% | 89.1% | 22.4% | 100% | 111% | 76.9% | 74.6% | 90.4% | -21.2% (active) | 59.4% |  |
| CCN1C(=O)N(CC)C2C1NC(=O)N2/N=C/C=C/c1ccccc1 (configuration not stated) | 34.3% | 53.8% | 61.3% | 57.6% | 69.3% | 47.2% | 25.2% | 19.1% | 43.7% | 20.3% |  | 60.5% | 80.1% | 64.4% | 36.7% | 53.2% | 7.58% (active) | 34.8% | 38.7% |  |
| CCCCCCCCCCCCNC(=O)N[C@H](C(=O)N[C@H]1/C=C/CCNC(=O)/C=C/[C@H](C)NC1=O)C(C)C | 8.32% (active) | 25% | -42.4% (active) | 36.7% | 8.32% (active) | 35.8% | -55.3% (active) | -5.12% (active) | -29% (active) | -22.7% (active) | 41.1% | 11.5% | -83.7% (active) | 3.35% (active) | -42.6% (active) | -32.9% (active) | -44.3% (active) | 49.5% | 94.4% |  |
| CCN(CC)CCNC(=O)n1cc(-c2ccncc2)c(-c2cc(Cl)cc(OC)c2)n1 | 92.3% | 43.4% | 70.2% | 43.8% | 30.1% |  | 63.7% | 83.3% | 82.1% | 51% |  |  | 88.4% | 70.4% | 47.8% | 86% | 94.3% | 88% | 86% | 57.1% |
